Screening data as filed in PubChem BioAssay.
CHX counter: counter-screen for Shiga toxin inhibitors: cycloheximide protein synthesis inhibition; cell reporter, cycloheximide protein synthesis inhibition counterscreen; max response, %; actives 12% (n = 300,000); AID 2314; in the data active = max response mostly above about 13%, no sharp cut-off; inactive = mostly below about 14%; note: read at 38.3 µM for the half of the compounds with a filed dose; 0% is about no effect
Shiga toxin inh: inhibitors of Shiga toxin in Vero cells; Vero cells, Shiga toxin protein synthesis inhibition reporter; inhibition, % at 38.7 µM; actives 9.2% (n = 290,000); AID 2315; in the data active = inhibition mostly above about 28%, no sharp cut-off; inactive = mostly below about 43%; note: 0% is about no effect
Tb PYK inh: blocks Trypanosoma brucei pyruvate kinase; Potency, µM (series often up to 76.8 µM), for inactives: at the top dose activity, negative = inhibition, most hits filed as inhibitors; actives 0.12% (n = 410,000); TbPYK enzyme, Kinase-Glo Plus ATP luminescence, 45 min; AID 624173; note: potency is the fitted concentration of half-maximal effect; % is set by controls: 0 for no effect and ±100 for the full control effect; nearly all actives have a fitted effect of over 50% in size
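TbPYK + substrate in 50 mM TEA pH 7.2, 100 mM KCl, 10 mM MgCl2, 0.05% BSA, 0.01% Tween-20; cpd pinned; ADP 130 uM final; 45 min RT; Kinase-Glo Plus 10 min; luminescence endpoint.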
FBPA Giardia inh: inhibitors of Giardia lamblia fructose-1,6-bisphosphate aldolase | purified Giardia FBPA | Potency, µM (series often up to 59.6 µM), inactives show top-dose activity, negative = inhibition, usual class: inhibitors | actives 0.71% (n = 290,000); note: potency is the fitted concentration of half-maximal effect; % is set by controls: 0 for no effect and ±100 for the full control effect; nearly all actives have a fitted effect of over 55% in size
Target sequence (A8B2U2 whole entry, looked up): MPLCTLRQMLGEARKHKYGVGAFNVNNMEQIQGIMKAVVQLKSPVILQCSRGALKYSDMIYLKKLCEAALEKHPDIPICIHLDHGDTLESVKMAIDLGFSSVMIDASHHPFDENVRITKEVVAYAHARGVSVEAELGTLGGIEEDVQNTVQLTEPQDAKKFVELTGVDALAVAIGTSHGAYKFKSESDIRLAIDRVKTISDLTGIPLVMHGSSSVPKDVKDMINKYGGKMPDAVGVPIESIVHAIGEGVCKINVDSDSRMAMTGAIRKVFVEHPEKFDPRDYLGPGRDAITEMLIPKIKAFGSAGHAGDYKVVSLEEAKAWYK
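40 nM FBPA preincubated 10 min at RT with compound (up to 57.5 uM final), then substrate plus GAPDH/TPI/NAD/arsenate coupling and diaphorase/resazurin added. Fluorescence read after 20 min at RT, 525/598 nm.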
LmPK inh: LmPK (Leishmania mexicana) enzyme inhibition; actives 0.37% (n = 290,000); purified LmPK, Kinase-Glo ATP luminescence, 1 h; Q27686; AID 1721; Potency, µM (top dose mostly 57.5 µM), for inactives: top-dose activity change, negative = inhibition, hits mostly inhibitors; note: potency is the fitted concentration of half-maximal effect; % is set by controls: 0 for no effect and ±100 for the full control effect
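Pyruvate kinase activity monitored as ATP production (luciferase luminescence). Conditions: 0.1 nM enzyme, 0.5 mM PEP, 0.1 mM ADP, 1 h, RT; normalized against uninhibited and no-enzyme wells.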
RE007 growth inh: less growth of the S. pombe RE007 Vpr strain; AID 651644; S. pombe RE007 Vpr strain, BacTiter-Glo ATP luminescence, 24 h; Potency, µM (series often up to 92.2 µM), for the others: at the highest dose activity change, negative = less growth, actives largely listed as inhibitors; actives 0.21% (n = 360,000); active = well fitted falling curve with a large enough effect; inconclusive = small, poorly fitted or top-dose-only effect; inactive = no such curve, though single readings can be large or run the other way; note: potency is the fitted concentration of half-maximal effect; % is set by controls: 0 for no effect and ±100 for the full control effect; nearly all actives have a fitted effect of over 50% in size
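Fission yeast strain RE007, carrying one chromosomally integrated HIV-1 vpr copy, was seeded at OD 0.01 in PMG+AL medium with 23 nL pinned compound. After 24 h at 30 °C and 99% humidity, viability was read by BacTiter-Glo luminescence.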
* = called active by the depositor; ? = inconclusive; / = no result shown; + = active, no number; [ ] = another dose, or the depositor's remark. This is one part of a sample in which hits are shown more often than they occur. Unless noted, calls come from the whole dose curve; as a rule, active = well fitted curve in the direction sought with a large enough effect; inconclusive = small, poorly fitted or top-dose-only effect, or another doubt; inactive = no such curve, though single readings can be large; an effect the other way counts as inactive or inconclusive.

SMILES	CHX counter	Shiga toxin inh	Tb PYK inh	FBPA Giardia inh	LmPK inh	RE007 growth inh
Cc1[nH]n(-c2ccccc2)c(=O)c1N=Nc1cccc(C(=O)O)c1	42*	/	-8%	?	-1%	-30%
CC1CCCC(NC(=O)CCS(=O)(=O)c2cc3c(cc2Cl)NC(=O)CO3)C1C (stereo unspecified)	-5	-3	3%	-3%	0%	-1%
Cc1cc(C)cc(NC(=O)[C@H](Cc2c[nH]c3ccccc23)NC(=O)[C@@H]2Cc3ccccc3CN2)c1	-2	-6	4%	?	-8%	-18%
COc1ccc(CNC(=O)N2CCc3ccccc3C2)cc1	16*	58*	3%	5%	-1%	0%
C/C(=N/NC(=O)c1cc(C)[nH]n1)c1ccncc1	17*	49*	0%	-3%	3%	-16%
COc1ccc(Cl)cc1-c1n[nH]c(=S)n1C1CCCCC1	-3	-22	?	9%	7.1µM*	11%
O=C(CCCN1C(=O)/C(=C\c2ccccc2)SC1=S)Nc1ccc(O)cc1	26*	3	4%	-2%	-4%	5%
Cc1cc(C)n2c(SCc3cccs3)nnc2n1	15*	+	-22%	0%	2%	1%
Cc1nnc(NC(=O)c2cc3ccccc3o2)s1	25*	67*	-4%	/	-3%	-21%
O=C(/C=C/c1ccc2c(c1)OCO2)NCc1ccncc1	11	31	1%	14%	3%	-1%
O=C(NC1CC1)c1sc2cc(Cl)ccc2c1Cl	/	/	1%	/	/	-15%
CCOC(=O)N1CCN(C(=O)CN(c2cccc(Cl)c2)S(=O)(=O)c2ccccc2)CC1	/	/	1%	/	/	/
CC1CCN(C(=O)CSc2nnc(-c3cccs3)o2)CC1	45*	63*	0%	18%	0%	-6%
COc1cccc(C(=O)/C=C/c2ccc(OCC#N)c(OC)c2)c1	39*	16*	-8%	-6%	0%	-20%
COc1ccc(/C=C/c2ccncc2)cc1	40*	94*	-6%	/	-10%	-20%
Cc1cccc(Nc2nc(NCc3ccco3)c3ccccc3n2)c1	11*	23	-1%	?	0%	-2%
Cc1c(NC(=S)NNC(=O)CCC(=O)O)c(=O)n(-c2ccccc2)n1C	-5	2	-7%	-22%	-6%	7%
O=[N+]([O-])c1cc(/C=N/O)ccc1Oc1cccc(Cl)c1	17	1	-7%	-4%	-1%	0%
Cc1ccc(-c2noc(CNS(=O)(=O)c3ccccc3)n2)cc1	43*	39*	-6%	/	0%	-4%
O=C(Nc1cccc(F)c1)Nc1ccc(Cl)cn1	24*	38*	1%	5%	4%	-15%
COc1cc(OC)cc(C(=O)NC(=S)Nc2nc(-c3cc4ccccc4o3)cs2)c1	-1	-7	1%	-1%	7%	-7%
CCOC(=O)C1=C(COC(=O)/C=C/c2cc(OC)c(OC)c(OC)c2)NC(=O)NC1C (stereo unspecified)	15	-20	-6%	/	-3%	3%
CC(=O)Nc1nonc1-c1nnc(SCC(=O)Nc2cccc(F)c2)n1-c1ccccc1	/	/	-1%	/	/	/
CC(C)n1cc(NC(=O)COc2ccccc2Cl)cn1	10	47	5%	9%	1%	0%
COCCCNC(=O)C1CCN(c2nc3ccc(Cl)cc3[nH]2)CC1	/	/	-3%[15.4 µM]	/	/	/
SMILES	CHX counter	Shiga toxin inh	Tb PYK inh	FBPA Giardia inh	LmPK inh	RE007 growth inh
O=C(c1ccccc1)c1c[nH]c2cc3c(cc2c1=O)OCO3	-1	23	/	-2%	3%	/
O=C(O)c1cc(-c2ccc(/C=N/Nc3ccc(Cl)cc3)o2)ccc1Cl	2	14	0%	-8%	7%	3%
O=C(N/N=C/c1ccc(Br)o1)c1cccnc1	7	0	-3%	3%	-1%	-11%
CCN(CC)c1nc2c(S(=O)(=O)c3ccccc3)nnn2c2ccc(Cl)cc12	/	/	3%	/	/	/
O=C1c2ccccc2C(=O)N1OCc1ccccc1[N+](=O)[O-]	24*	82	-9%	0%	6%	1%
Cc1ccc(/C=N/Nc2ccc(C(=O)O)cc2)s1	8	50	-22%	0%	-23%	-16%
Cc1ccc2nc(NC(=O)c3cc(-c4ccco4)nc4ccccc34)sc2c1	24*	35	-1%	2%	1%	-4%
CC(CNC(=O)C1CCN(C(=O)N2CCOc3ccc(Cl)cc32)CC1)c1ccccc1 (stereo unspecified)	/	/	-1%	/	/	/
COc1cc(C(=O)Oc2ccccc2/C=N/NC(=O)c2ccc(Cl)cc2Cl)cc(OC)c1OC	23*	26*	-8%	-7%	5%	22%
Oc1ccc(Nc2nc(Cl)nc(NCc3ccco3)n2)cc1	34*	38	0%	4%	-2%	6%
COC(=O)N1C2=C(c3ccccc3[C@@H]1CC(=O)Nc1ccc3cc4ccccc4cc3c1)[C@@H]1C(=O)N(c3ccccc3)C(=O)[C@@H]1[C@H](C)C2	/	/	/	-3%[12.9 µM]	-3%[11.5 µM]	/
Cc1ccc(N=C/C(C(=O)C(F)(F)F)=C(\O)c2ccco2)cc1Cl	60*	106*	1%	-2%	0%	-29%
Cc1ccc(C)c(OCc2cc(C(=O)NC3CCOC(C)(C)C3)no2)c1 (stereo unspecified)	56*	85*	3%	-4%	4%	1%
CC(=O)c1ccc(NC(=O)Nc2ccc(Cl)cc2)cc1	34*	105*	1%	-2%	1%	3%
O=C(Nc1ccc(-c2ccc(N3CCCCC3)nn2)cc1)c1ccco1	/	/	7%	/	/	?
Cc1cc(O)c(C2=Nc3ccccc3SC(c3ccc(Cl)cc3)C2)c(=O)o1 (stereo unspecified)	48*	34*	-12%	-9%	2%	-13%
Cc1cc(C)n(Cc2cc(C(=O)O)c3ccccc3n2)n1	-4	-12	-2%	?	1%	10%
O=C(N/N=C/c1ccc2ncccc2c1)c1cccc([N+](=O)[O-])c1	7	22	-11%	14%	0%	-10%
c1ccc(N2CCOCCOCCOCCOCC2)cc1	2	4	2%	-3%	3%	-2%
CCc1nnc(NC(=O)c2cc3ccccc3oc2=O)s1	11*	-3	-6%	1%	-1%	?
C/C(=N/NC(=O)c1ccc2c(c1)OCO2)c1ccc(Br)s1	16	49*	-1%	2%	13%	-13%
Cc1ccc(-n2[nH]c(C)c(C=Nc3cc(C)ccn3)c2=O)cc1	8	-3	5%	-6%	-20%	28µM*
O=c1c2ccccc2ncn1-c1ccccc1[N+](=O)[O-]	-2	-7	1%	-5%	2%	-7%
